# Reference: PubChem BioAssay (Tox21)
# Unmarked numbers belong to inactive results. Where a call stands in place of a potency, no number is given. The source made the active and inactive calls. Calls come from the whole dose curve.
# Target: Gonadotropin-releasing hormone receptor (Homo sapiens) (UniProt P30968)
# Assay: Human gonadotropin-releasing hormone receptor (GnRHR) small molecule agonists, calcium flux assay in GnRHR-HEK293 cells (AID 1920063); note: nearly all actives have a fitted effect of over 35% in size
# Conditions: calcium flux fluorescence, agonist mode; series mostly up to 57.6 µM; activity change: at the top concentration
# From the text: National Center for Advancing Translational Sciences [NCATS]
# Division of Preclinical Innovation [DPI]
# U.S. Environmental Protection Agency [EPA]
# National Institutes of Environmental Health Sciences [NIEHS]
# National Toxicology Program [NTP]
# U.S. Food and Drug Administration [FDA]
# Gonadotropin-releasing hormone receptor (GnRHR) is a G-protein-coupled receptor (GPCR) and acts (through phospholipase C) to increase intracellular inositol trisphosphate and then release intracellular calcium stores. Cell-based GnRHR-Hek293 calcium influx assay is using HEK293 cells that have been genetically engineered to express the human GnRHR, which activity can be measured by calcium signaling. A compound/drug can activate (agonist) GnRHR that can be monitored by levels of intracellular calcium.
# GnRHR-HEK293 cells developed by Codex Corp contain human GnRHR reporter gene, which was stably integrated into HEK 293 cells. The compound activation can be detected by fluorescence intensity via calcium flux assay. This cell line has been used to screen the Tox21 10K compound library to identify GnRHR agonists.
# GnRHR-Hek293 cells were dispensed at 1500cells/4uL/well in 1536-well black wall/clear bottom plates using a multidrop dispenser. After the assay plates were incubated at a 37 C/5% CO2 incubator for 18 hours, 4 uL of Calcium Dye Solution was added to each well. The plates were incubated at 37 C for 1 hour. For agonist mode, 23 nL of compounds dissolved in DMSO, positive controls or DMSO only was transferred to the assay plate by a pin tool station. The fluorescence intensity in the plates was measured using FDSS 7000EX kinetic plate reader with a filter set of Ex/Em=480/540 for 3 min at 1 sec intervals. Each test compound was measured at 15 concentrations and in triplicates.
# Sequence of Gonadotropin-releasing hormone receptor (Homo sapiens) (P30968 whole entry, looked up): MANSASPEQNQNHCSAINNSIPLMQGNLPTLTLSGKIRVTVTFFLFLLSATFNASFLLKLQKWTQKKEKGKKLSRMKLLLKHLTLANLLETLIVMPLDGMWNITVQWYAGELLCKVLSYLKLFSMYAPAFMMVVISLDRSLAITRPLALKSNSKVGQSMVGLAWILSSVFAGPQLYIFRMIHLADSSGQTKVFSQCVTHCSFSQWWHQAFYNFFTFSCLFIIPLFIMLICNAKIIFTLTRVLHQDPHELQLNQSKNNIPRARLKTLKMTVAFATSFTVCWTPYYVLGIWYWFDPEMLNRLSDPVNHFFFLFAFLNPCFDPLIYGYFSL
Structure (SMILES),Potency,activity change
CC12CC1(C)C(=O)N(c1cc(Cl)cc(Cl)c1)C2=O (stereo not given),inactive,
O=c1[nH]c(=O)[nH]c(=O)[nH]1,inactive,
CCCCCCCCCCCC(=O)O,inactive,
[O]=[Cr][O][Cr]=[O],,-1.3%
CC(C=O)Cc1ccc2c(c1)OCO2 (stereo not given),,-0.153%
C=CC(C)=O,,-0.747%
CCOP(=S)(OCC)SCSC(C)(C)C,inactive,
ClCC(Br)CBr (stereo not given),,0.607%
ClC(Cl)=C(Cl)C(Cl)=C(Cl)Cl,inactive,
CCC(C)(C)c1ccc(O)cc1,inactive,
N#CCC#N,,-0.305%
CC(C)OC(=O)Cc1ccccc1,,-1.54%
Clc1cccc(Cl)c1Cl,inactive,
CCOC(=O)N(C)N=O,,-2.44%
CCC1(c2ccccc2)CCC(=O)NC1=O (stereo not given),,"-1.85% [at 26.4 µM, active compounds read high]"
CCOc1nc(F)cc2nc(S(=O)(=O)Nc3c(Cl)cccc3Cl)nn12,,0.968%
Oc1cc(Cl)ccc1Oc1ccc(Cl)cc1Cl,,"14% [at 26.4 µM, active compounds read high]"
N#Cc1c(Cl)c(Cl)c(Cl)c(C#N)c1Cl,inactive,
NC(=O)CN1CCCC1=O,inactive,
Cc1ccc2c(c1N)C(=O)c1ccccc1C2=O,inactive,

Structure (SMILES),Potency,activity change
Cc1ccc(OP(=O)(Oc2ccc(C)cc2)Oc2ccc(C)cc2)cc1,inactive,
ClCCBr,inactive,
COC(C)(C)C,,-0.588%
CC(Cl)CCl (stereo not given),,1.5%
O=[N+]([O-])c1cc([As](=O)(O)O)ccc1O,inactive,
CCN(CC)CCN1C(=O)CN=C(c2ccccc2F)c2cc(Cl)ccc21,,"-0.474% [at 26.4 µM, active compounds read high]"
O=C(O)C(Cl)(Cl)Cl,inactive,
Clc1ccc(COC(Cn2ccnc2)c2ccc(Cl)cc2Cl)cc1 (stereo not given),inactive,
OC(O)C(Cl)(Cl)Cl,inactive,
c1cc2c(c(N3CCNCC3)c1)OCCO2,,"3.15% [at 26.4 µM, active compounds read high]"
CC(C)(C)OOC(=O)c1ccccc1,inactive,
O=[N+]([O-])/C=C/c1ccccc1,inactive,
CCOc1cc(C=O)ccc1O,,0.229%
CCC(C)(C#N)N=NC(C)(C#N)CC (stereo not given),,-0.173%
N#Cc1ccccc1N,,-0.429%
CCCCOC(=O)CCC(=O)OCCCC,,-1.01%
O=C(CCl)c1ccc(Cl)cc1Cl,inactive,
c1ccc2c(c1)oc1ccccc12,inactive,
CCOP(=S)(OCC)SCCSCC,inactive,
C[N+]1(C)CCCCC1,,-0.804%
